The results in this text go back to PubChem BioAssay.

Several values for one entry are separate records, joined by “and”; a condition that tells them apart may be missing. Equal entries are not always repeated. The source holds several records for some structures; these can differ, active in one and inactive in another. Activity calls are given as the source filed them. How the calls were made is not given here.

A short description of assay [1]: liver-stage malaria parasite load reduction – cell-based, known kinase inhibitor set, luminescence, hepatoma host viability (AID 624392).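 Further: infected cells incubated roughly two days before readout.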 To be noted: Plasmodium liver stage in hepatoma cells, luciferase luminescence, concentration not given here; liver cell % of control: measured here: host liver cell viability; parasite % of control: stronger effect = lower value.
Assay [2] in a line: altered dexamethasone sensitivity, NF-kB reporter, cell-based, luciferase, IL-1B stimulus (AID 624486).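 On percent of negative control (+Dex): 100% = mean signal of vehicle control wells on the plate.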 The following applies: IL-1B + dexamethasone, luminescence; percent of negative control (+Dex): actives lie on both sides, concentration not given here; z-score: measured here: IL-1B alone, no Dex.
The target of assay [3] is Cellular tumor antigen p53 (Homo sapiens) (UniProt P04637). Nature of the assay: GFP-p53 level modulators in HPV16+ cells – imaging, known kinase inhibitor set, EGFP/DsRed ratio (AID 1053116).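 Further: cells exposed to compounds for 24 h at 37 °C before reading.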 To be noted: GFP-p53 stability, stronger effect = higher value; EGFP object count: measured here: GFP-p53 positive objects count.
Assay [4] in a line: inducers of IRF3 signaling, differentiated THP-1 – cell-based, PMA-stimulated THP-1, luminescence (AID 1053176). To be noted: PMA-differentiated THP-1, IRF3 reporter luminescence; stronger effect = higher value.

Sequence of Cellular tumor antigen p53 (Homo sapiens) (P04637 whole entry, looked up): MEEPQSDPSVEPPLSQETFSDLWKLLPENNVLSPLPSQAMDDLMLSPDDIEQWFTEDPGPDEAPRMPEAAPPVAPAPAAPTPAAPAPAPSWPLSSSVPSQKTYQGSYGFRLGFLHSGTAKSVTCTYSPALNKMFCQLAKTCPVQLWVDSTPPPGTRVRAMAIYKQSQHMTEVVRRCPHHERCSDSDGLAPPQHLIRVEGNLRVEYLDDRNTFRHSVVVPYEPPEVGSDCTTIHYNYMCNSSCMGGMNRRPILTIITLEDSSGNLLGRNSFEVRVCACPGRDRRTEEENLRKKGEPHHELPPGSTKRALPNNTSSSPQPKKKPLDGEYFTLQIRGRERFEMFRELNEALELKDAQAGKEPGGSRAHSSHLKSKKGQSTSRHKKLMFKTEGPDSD

Regarding `Cn1c(=O)c(Cc2ccccc2F)cc2cnc(NC3CCOCC3)nc21`, in assay [1], the liver cell % of control is 106% and the parasite % of control was 64.6% (inactive). Moreover, in assay [2], the percent of negative control (+Dex) was 107% (inactive) and the z-score was found to be 0.55. Moreover, in assay [3], the EGFP object count was 2.5 and the EGFP/DsRed ratio is 0.0998 (inactive). Moreover, in assay [4], the fraction signal was 0.0035 (inactive).
Regarding `Cc1ccc2c(c1)c(C1=C(c3cn(C)c4ccccc34)C(=O)NC1=O)cn2C`, in assay [1], the liver cell % of control worked out at 83% and the parasite % of control is 41.7% (inactive). For the same molecule, in assay [2], the percent of negative control (+Dex) is 102% (inactive) and the z-score was -1.36. For the same molecule, in assay [3], the EGFP object count is 174 and the EGFP/DsRed ratio is 0.907 (active). Moreover, in assay [4], the fraction signal is -0.003 (inactive).
As for `O=C1NC(=NCc2ccccc2Br)SC1=Cc1ccc2ncccc2c1`, in assay [1], the liver cell % of control is 130% and the parasite % of control is 32.9% (inactive). Moreover, in assay [2], the percent of negative control (+Dex) was 85.5% (inactive) and the z-score was -0.56. Moreover, in assay [3], the EGFP object count amounted to 8 and the EGFP/DsRed ratio is 0.253 (inactive). In assay [4], the fraction signal was -0.0095 (inactive).
As to `Cc1cc(C)c2c(n1)sc1c(N)ncnc12`, in assay [1], the liver cell % of control turned out to be 173% and the parasite % of control was 24.3% (inactive). Moreover, in assay [2], the percent of negative control (+Dex) was 68.5% (active) and the z-score was -2.76. Moreover, in assay [3], the EGFP object count stood at 2.5 and the EGFP/DsRed ratio was 0.0145 (inactive). The fraction signal in assay [4] is 0.0035 (inactive).
With `Cn1cc(C2=C(c3cn(CCCCO)c4ccccc34)C(=O)NC2=O)c2ccccc21`, in assay [1], the liver cell % of control is 84% and the parasite % of control was 14.3% (inactive). Besides, in assay [2], the percent of negative control (+Dex) was 108% (inactive) and the z-score was -1.57. For the same molecule, in assay [3], the EGFP object count is 32.5 and the EGFP/DsRed ratio was 0.668 (inactive). Besides, the fraction signal in assay [4] was -0.005 (inactive).
As for `Cn1cc(C2=C(c3cccc(OCC(O)CO)c3)C(=O)NC2=O)c2ccccc21` (stereo unspecified), in assay [1], the liver cell % of control was 160% and 129%; the parasite % of control was 22.3% (inactive) and 22.7% (inactive). In assay [2], the percent of negative control (+Dex) was 136% (active) and 100% (inactive); the z-score was -1.71 and 0.045. For the same molecule, in assay [3], the EGFP object count was 7 and 9.5; the EGFP/DsRed ratio was 0.14 (inactive) and 0.372 (inactive). Also, in assay [4], the fraction signal is 0.0035 (inactive) and -0.0025 (inactive).
`O=C1NC(=NCc2cccs2)OC1=Cc1ccc2ncccc2c1`: in assay [1], the liver cell % of control was 113% and the parasite % of control is 64.9% (inactive). Further, in assay [2], the percent of negative control (+Dex) is 55% (active) and the z-score is -4.77. Moreover, in assay [3], the EGFP object count was 3.5 and the EGFP/DsRed ratio is 0.0818 (inactive). In addition, the fraction signal in assay [4] was -0.0135 (inactive).
With `CC(=O)NC(Cc1ccc(OP(=O)(O)O)cc1)C(=O)NC1CCC(=O)N2CCCC(C(=O)Nc3cccc4ccccc34)N2C1=O` (stereo unspecified), in assay [1], the liver cell % of control came to 103% and the parasite % of control was 47% (inactive). Moreover, in assay [2], the percent of negative control (+Dex) is 104% (inactive) and the z-score was determined as 0.475. Moreover, in assay [3], the EGFP object count came out at 6.5 and the EGFP/DsRed ratio is 0.135 (inactive). The fraction signal in assay [4] was -0.007 (inactive).
Regarding `Cn1cc(C2=C(c3c(S(C)=O)n(C)c4ccccc34)C(=O)NC2=O)c2ccccc21` (stereo unspecified), in assay [1], the liver cell % of control is 123% and the parasite % of control was 78.6% (inactive). In assay [2], the percent of negative control (+Dex) is 97.5% (inactive) and the z-score was 0.295. For the same molecule, in assay [3], the EGFP object count was 5 and the EGFP/DsRed ratio is 0.591 (inactive). In assay [4], the fraction signal was -0.003 (inactive).
Turning to `NC1=NC(=O)C(=Cc2ccc3ncccc3c2)S1`, in assay [1], the liver cell % of control was 101% and the parasite % of control was 50.6% (inactive). For the same molecule, in assay [2], the percent of negative control (+Dex) was 100% (inactive) and the z-score was found to be 0.495. In assay [3], the EGFP object count is 4 and the EGFP/DsRed ratio was 0.204 (inactive). The fraction signal in assay [4] was -0.007 (inactive).
For `Cn1cc(C2=C(c3cn(C)c4cc(N)ccc34)C(=O)NC2=O)c2ccccc21`, in assay [1], the liver cell % of control came out at 85.5% and the parasite % of control is 26.4% (inactive). For the same molecule, in assay [2], the percent of negative control (+Dex) was 96% (inactive) and the z-score is -2.26. Also, in assay [3], the EGFP object count amounted to 41.5 and the EGFP/DsRed ratio is 0.462 (inactive). Also, the fraction signal in assay [4] was -0.0115 (inactive).
Turning to `Cc1c(C2=C(c3cn(C)c4ccccc34)C(=O)NC2=O)c2ccccc2n1C`, in assay [1], the liver cell % of control was determined as 103% and the parasite % of control was 53.6% (inactive). Besides, in assay [2], the percent of negative control (+Dex) is 102% (inactive) and the z-score is -0.055. In assay [3], the EGFP object count is 9 and the EGFP/DsRed ratio is 0.392 (inactive). Besides, the fraction signal in assay [4] is 0.0015 (inactive).
Turning to `Cn1c(=O)c(Oc2ccccc2)cc2cnc(NC3CCOCC3)nc21`, in assay [1], the liver cell % of control was found to be 106% and the parasite % of control was 60.6% (inactive). Moreover, in assay [2], the percent of negative control (+Dex) was 105% (inactive) and the z-score amounted to 1.03. For the same molecule, in assay [3], the EGFP object count was determined as 3.5 and the EGFP/DsRed ratio is 0.0479 (inactive). For the same molecule, the fraction signal in assay [4] was -0.005 (inactive).
In the case of `O=C1NC(=NCc2ccccc2Cl)SC1=Cc1ccc2ncccc2c1`, in assay [1], the liver cell % of control amounted to 108% and the parasite % of control is 42.1% (inactive). For the same molecule, in assay [2], the percent of negative control (+Dex) is 95% (inactive) and the z-score is -0.715. Also, in assay [3], the EGFP object count is 9 and the EGFP/DsRed ratio is 0.384 (inactive). Further, the fraction signal in assay [4] is -0.0075 (inactive).
For `COc1cccc(C2=C(c3cn(C)c4ccccc34)C(=O)NC2=O)c1`, in assay [1], the liver cell % of control worked out at 216% and the parasite % of control was 15.4% (inactive). In assay [2], the percent of negative control (+Dex) is 110% (inactive) and the z-score was -0.735. In addition, in assay [3], the EGFP object count was determined as 9.5 and the EGFP/DsRed ratio was 0.204 (inactive). The fraction signal in assay [4] is -0.003 (inactive).
On to `Cn1cc(C2=C(c3cn(CCN)c4ccccc34)C(=O)NC2=O)c2ccccc21`, for which, in assay [1], the liver cell % of control amounted to 89.8% and the parasite % of control was 29.9% (inactive). In assay [2], the percent of negative control (+Dex) is 99% (inactive) and the z-score amounted to 0.435. In addition, in assay [3], the EGFP object count was 14.5 and the EGFP/DsRed ratio is 0.0574 (inactive). Moreover, the fraction signal in assay [4] is 0.0015 (inactive).
Consider `O=C1NC(=NCCCc2ccccc2)SC1=Cc1ccc2ncccc2c1`, for which, in assay [1], the liver cell % of control came out at 104% and the parasite % of control is 43% (inactive). Moreover, in assay [2], the percent of negative control (+Dex) was 83% (inactive) and the z-score was -0.69. In addition, in assay [3], the EGFP object count stood at 5 and the EGFP/DsRed ratio was 0.104 (inactive). The fraction signal in assay [4] is -0.011 (inactive).
`COc1cccc(C2=C(c3c(C)n(C)c4ccccc34)C(=O)NC2=O)c1`: in assay [1], the liver cell % of control amounted to 97.6% and the parasite % of control is 66.1% (inactive). Further, in assay [2], the percent of negative control (+Dex) is 91% (inactive) and the z-score is -0.5. Moreover, in assay [3], the EGFP object count amounted to 6 and the EGFP/DsRed ratio is 0.121 (inactive). Also, the fraction signal in assay [4] is -0.0005 (inactive).
